Results published in PubChem BioAssay (NCATS).
Results filed as inconclusive are left out. A number with no mark means an inactive call. Activity calls are given as the source filed them. Calls follow the shape of the dose curve; as a rule, active = well fitted activation curve with a large enough effect; inconclusive = small, poorly fitted or top-dose-only effect, or another doubt; inactive = no such curve, though single readings can be large or run the other way.

Experiment: Cell Proliferation Assay against the TMD8 Cell Line (Caspase readout at 8 hrs) (AID 651713)
Conditions: TMD8 lymphoma cells, caspase activation luminescence; series mostly up to 46.1 µM; caspase activation: at the top concentration
Source text: One class of targeted therapeutics showing early clinical success in killing of ABC DLBCL lines are small molecule inhibitors of the Bruton tyrosine kinase (BTK) 11. Thus, we chose to investigate what additional compounds, if any, would synergize with the BTK inhibitor Ibrutinib (PCI-32765).
Prior to any combination assays, using an NCATS developed oncology compound library called the Mechanism of Interrogation Plate (MIPE), two well studied ABC DLBCL lines (TMD8 and HBL1) were screened using a cell viability assay (CellTiterGlo) and a 12-point titration series for each single agent. These initial experiments offered insight into the concentration range that offered the best coverage of activity and non-activity to assure relevant data is generated. In addition to the viability signature associated with this library, we examined the apoptotic response of each agent versus the TMD8 line as judged by caspase 3/7 activation. Activity was assayed at both 8 and 16 hour time-points to gain an appreciation of which agents induced an apoptotic response in a reasonable timeframe from a therapeutic exposure perspective. MIPE was also assayed for single agent viability in a human mesenchymal stem cell (hMSC) line as a surrogate of each library members potential therapeutic index.
The combination plates were then generated by choosing 20 of the best compounds from this single agent screen and plated in the presence of the BTK inhibitor. The first analysis was carried out using 6x6 dose response blocks for each of the 20 compounds. […] In addition to the cell viability assay, the parallel caspase 3/7 activation and viability in hMSC assays were carried out in the 10x10 format.
A total of 500 log growing TMD8 cells are seeded per well in 5 uL of a RPMI with glutamine (or Glutamax), without phenol red plus 5% FBS and 1X Pen/Strep into 1536 -solid white high base tissue culture treated Greiner One Bio Plates (789173-F) using a multidrop combi dispenser and a small sterile cassette. Compounds and controls totaling 23nL per well (negative control DMSO and positive control 9.2 uM Bortezomib-final) are immediately added to the plates using a 1536 head pin tool from Kalypsys. The plates are then covered with stainless steel gasket lids from Kalypsys and incubated for either 8 hours at 37C under 95% relative humidity with 5% CO2. After the desired incubation time, the plates are removed and allowed to reach room temperature before 3 uL of the Caspase Glo reagent (Promega) is added using an Aurora Flying Reagent Dispenser Bioraptor. The plates are then spun at 1000 rpms to remove bubbles and incubated for 15 minutes at room temperature before read on a ViewLux using a luminescent filter with a 10 second exposure. The relative luciferase units are used to calculated percent activity using DMSO as 0% and Bortezomib as 100%.
Potency is read from the fitted curve at half-maximal effect.

Structure (SMILES) | caspase activation | Potency
O=C(O)CC/C=C\CC[C@H]1[C@@H](N2CCCCC2)[C@@H](O)C[C@@H]1OCc1ccc(-c2ccccc2)cc1 | 7.62% | 
CCC1(Cc2ccc(N)cc2)CCC(=O)NC1=O (stereo not given) | 6.36% [at 92.2 µM] | 
CCCCCCCCCCCCCCCCCCOP(=O)([O-])OC1CC[N+](C)(C)CC1 | -4.23% [at 29.8 µM] | 
C[C@@H]1CCN(C(=O)CC#N)C[C@@H]1N(C)c1ncnc2[nH]ccc12 | 0.572% | 
CCOc1cc2ncc(C#N)c(Nc3ccc(OCc4ccccn4)c(Cl)c3)c2cc1NC(=O)/C=C/CN(C)C |  | 23.5 µM (active)
Cc1nnc(C(C)C)n1C1CC2CCC(C1)N2CC[C@H](NC(=O)C1CCC(F)(F)CC1)c1ccccc1 (stereo not given in full) | -24.5% | 
CN(NC(=O)CC(=O)NN(C)C(=S)c1ccccc1)C(=S)c1ccccc1 | 2.47% | 
CC(NC(=O)Cc1cc(F)cc(F)c1)C(=O)NC(C(=O)OC(C)(C)C)c1ccccc1 (stereo not given) | 7.32% | 
O=c1cc(C2=CC=CC3Sc4ccccc4SC23)oc(N2CCOCC2)c1 (stereo not given) |  | 7.43 µM (active)
CCC1(O)CC2CN(CCc3c([nH]c4ccccc34)[C@@](C(=O)OC)(c3cc4c(cc3OC)N(C=O)[C@H]3[C@](O)(C(=O)OC)[C@H](OC(C)=O)[C@]5(CC)C=CCN6CC[C@]43[C@@H]65)C2)C1 (stereo not given in full) |  | 1.32 µM (active)
